Screening data as filed in PubChem BioAssay.
YB-1 expression = inhibitors of YB-1 gene expression, primary screen, cell-based, fluorescence; delta delta Cp (YB-1 minus CDIP) (test concentration not listed); 30,000 compounds, 0.37% hits; U2OS, qRT-PCR YB-1 vs CDIP delta delta Cp, 16 h; active compounds read high; zero = DMSO, each unit about twofold;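 active means delta delta Cp rounded down to an integer at or above 3, about 3 SD of DMSO wells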;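 further: higher means less YB-1 transcript or more CDIP transcript relative to DMSO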
ROS inducer = ROS inducers in U2OS cancer cells, primary screen, cell-based, H2DCF-DA fluorescence. U2OS ROS induction. ROS induction (% of piperlongumine), % at 10 µM. 46,000 compounds, 2% hits. AID 624156, 2012; in the data active means ROS induction above about 79%, passing the limit was not always enough;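 further: 0% = DMSO vehicle median and 100% = reference compound median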
PD-1 reverse act = activators reversing PD-1 mediated T-cell inhibition, primary screen, luminescence, primary human CD4 T cells, PD-L1 beads | 29,000 tested, under 10 active | CellTiter-Glo 96 h | activation, % (no concentration beside the values); call rule not given here;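 further: 0% = median vehicle wells and 100% = positive control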
* marks the source's active call; other numbers are inactive results; ? = inconclusive; / = not tested or not shown. The list is not random: actives were taken first. Their share in the collection is about 2.3%.

SMILES | YB-1 expression | ROS inducer | PD-1 reverse act
C[C@H]1CN([C@@H](C)CO)C(=O)c2cc(NC(=O)Cc3ccccc3)ccc2O[C@@H]1CN(C)Cc1ccc(-c2ccccc2)cc1 | 0.734 | 176.7* | -2.5
C=CCNC(=O)[C@H]1[C@@H]2C(=O)O[C@@H](c3ccccc3)[C@@H](c3ccccc3)N2[C@@H](c2ccc(O)cc2)[C@]12C(=O)Nc1ccc(C#CCCO)cc12 | 0.111 | -11.5 | /
Cc1ccc(S(=O)(=O)N(C)C[C@H]2Oc3ccc(NS(=O)(=O)c4ccc(Cl)cc4)cc3CC(=O)N([C@@H](C)CO)C[C@H]2C)cc1 | -0.117 | 211.6* | -2.4
O=C(CCc1ccc(O)cc1)c1c(O)cc(O[C@@H]2O[C@H](CO)[C@@H](O)[C@H](O)[C@H]2O)cc1O | 1.04 | -3.6 | 1.4
C[C@H]1CN([C@@H](C)CO)C(=O)c2cc(NC(=O)CCCCCC(=O)Nc3ccccc3N)ccc2O[C@@H]1CN(C)C(=O)Nc1ccc(F)cc1 | 0.479 | 107.7* | -0.1
C[C@@H]1CN([C@H](C)CO)C(=O)Cc2cc(NC(=O)C3CC3)ccc2O[C@@H]1CN(C)S(=O)(=O)c1ccc(Cl)cc1 | -0.405 | 4.9 | 1.6
O=C1C(Cc2ccc(-c3nn[nH]n3)cc2)=C(c2ccccc2)S(=O)(=O)c2ccccc21 | 0.0417 | 44.5 | 3.2
N#Cc1c(C(F)(F)F)cc(-c2cccs2)nc1S/C=C/C(=O)c1ccccc1 | 0.253 | 126.2* | -2.8
Cc1ccc(-c2cc(C(F)(F)F)n3nc(C(=O)NCc4ccco4)cc3n2)cc1 | / | 38.7 | -0.5
C[C@@H]1CN([C@@H](C)CO)C(=O)c2cc(NC(=O)Cc3ccccc3)ccc2O[C@@H]1CN(C)Cc1ccccc1 | -0.107 | 7.5 | /
CC1(C)CC(=O)c2cc(OCC(=O)NC3CCCC3)ccc2O1 | / | 24.5 | /
C[C@@H]1CN([C@H](C)CO)C(=O)c2cc(NC(=O)CCCCCC(=O)Nc3ccccc3N)ccc2O[C@H]1CN(C)C(=O)Nc1ccc(F)cc1 | 0.135 | 2.4 | 0.7
C/C=C1\C(O[C@@H]2O[C@H](CO)[C@@H](O)[C@H](O)[C@H]2O)OC=C(C(=O)OC)C1CC(=O)OC[C@@H]1[C@H](C)[C@@H](OC(=O)CC2C(C(=O)OC)=COC(O[C@@H]3O[C@H](CO)[C@@H](O)[C@H](O)[C@H]3O)/C2=C\C)C[C@H]1C(CO)CO (stereo not given in full) | -0.421 | ? | /
C[C@@H]1CN([C@@H](C)CO)C(=O)c2cc(NC(=O)Cc3ccccc3)ccc2O[C@@H]1CN(C)C(=O)Nc1ccc(C(F)(F)F)cc1 | 0.342 | 93.7* | -2.1
CC(C)(C)OC(=O)N1CCN(Cc2ccccc2)CC1 | 0.0353 | -0.8 | -0.2
O/N=C/c1ccc(N2CCOCC2)cc1 | / | -10.5 | /
CC(NC(=O)c1cnn2c(C(F)(F)F)cc(-c3cccs3)nc12)c1ccccc1 (stereo not given) | / | 84.9* | /
C[C@@H]1CN([C@H](C)CO)C(=O)Cc2cc(NC(=O)Cc3ccccc3)ccc2O[C@@H]1CN(C)Cc1ccc(-c2ccccc2)cc1 | 0.282 | 203.4* | -9.1
CC(=O)Oc1c(-c2ccccc2)oc2c(CC=C(C)C)c3c(c(OC(C)=O)c2c1=O)C=CC(C)(C)O3 | 0.168 | -9.1 | /
Cc1ccc(S(=O)(=O)N(C)C[C@@H]2Oc3ccc(NC(=O)Nc4c(C)noc4C)cc3CC(=O)N([C@H](C)CO)C[C@H]2C)cc1 | -0.127 | -1.3 | 0.7
C[C@H]1CN([C@@H](C)CO)C(=O)Cc2cc(NC(=O)NC3CCCCC3)ccc2O[C@@H]1CN(C)S(=O)(=O)c1cn(C)cn1 | -0.349 | 108.8* | 1.6
C[C@H]1CN([C@@H](C)CO)C(=O)Cc2cc(NC(=O)NC3CCCCC3)ccc2O[C@H]1CN(C)S(=O)(=O)c1cn(C)cn1 | 0.171 | 14.3 | 3.9
C=C(C(=O)O)[C@@H]1CC[C@@]2(C)C=CC(=O)[C@@H](CCC3(O)C(=O)C=C[C@]4(C)CC[C@@H](C(=C)C(=O)O)C[C@@H]34)[C@@H]2C1 (stereo not given in full) | -0.357 | -8.4 | 1.0
CCCn1c(-c2ccc(S(=O)(=O)N3CCOCC3)cc2)csc1=Nc1ccccc1 | / | 83.5* | /
O=C(NCc1ccc2c(c1)CCO2)c1ccc2nsnc2c1 | / | -13.9 | /
SMILES | YB-1 expression | ROS inducer | PD-1 reverse act
COC(=O)c1ccc(-n2nnnc2SCC(=O)Nc2ccccc2)cc1 | / | 0.7 | 1.6
Cc1c(Cl)cccc1NC(=O)CSc1nnc(-c2cccs2)n1C | / | -4.7 | -0.9
COC(=O)c1ccc(C(=O)OC)c(NC(=O)c2cnn3c(C(F)F)cc(-c4ccc(C)cc4)nc23)c1 | / | -9.9 | 1.2
Cn1c2c(c3ccccc31)C(C)(C)Cc1c-2cnn1-c1ccccc1 | / | 17.6 | /
C[C@H](CO)N1C[C@H](C)[C@H](CN(C)Cc2ccc(Cl)c(Cl)c2)Oc2ccc(NC(=O)C3CC3)cc2CC1=O | 0.395 | 6.3 | 0.1
C[C@@H]1CN([C@H](C)CO)C(=O)Cc2cc(NC(=O)C3CCCCC3)ccc2O[C@@H]1CN(C)Cc1ccc2c(c1)OCO2 | 0.606 | 141.2* | -2.6
C[C@H](CO)N1C[C@H](C)[C@@H](CN(C)C(=O)Nc2ccc(C(F)(F)F)cc2)Oc2ccc(NC(=O)C3CC3)cc2C1=O | 3.34* | 18.1 | -1.6
COC(=O)c1c(NC(=O)c2ccc(N(C)S(=O)(=O)c3ccccc3)cc2)sc2c1CCCC2 | / | 8.1 | 2.3
C[C@@H]1CN([C@H](C)CO)C(=O)Cc2cc(NC(=O)C3CC3)ccc2O[C@@H]1CN(C)Cc1ccc(Cl)c(Cl)c1 | -0.231 | 163.8* | -2.7
C=CCN(CC=C)c1nc(-c2ccccc2)nc2ccccc12 | / | 45.9 | /
COc1cc(NC(=O)COc2ccc(Cl)cc2Cl)c2ncccc2c1 | / | -4.8 | -3.8
O=C(Nc1ccc(N2CCCCC2)cc1)c1ccncc1 | -0.498 | 87.2* | 0.8
Cc1ccc(C(=O)NCC2CCCO2)cc1C (stereo not given) | / | 0.0 | /
Cc1ccc(NC(=S)C(C#N)C(N)=O)cc1Cl (stereo not given) | -0.704 | 17.6 | -6.8
Cc1cc(C(=O)Nc2cccc3c2O[C@@H](CN(C)S(=O)(=O)c2cccs2)[C@@H](C)CN([C@@H](C)CO)C3=O)n(C)n1 | 0.72 | 1.3 | -2.3
C=CCNC(=O)[C@H]1[C@@H]2C(=O)O[C@@H](c3ccccc3)[C@@H](c3ccccc3)N2[C@@H](c2ccc(OCCO)cc2)[C@]12C(=O)N(C(=O)OCCOC)c1ccc(C#CCC(C(=O)OC)C(=O)OC)cc12 | 0.338 | 156.5* | /
O=C(Nc1ccc(S(=O)(=O)N2CCCC2)cc1)c1ccc(COc2ccc3c(c2)CCC3)cc1 | / | 87.4* | /
Clc1ccc(Oc2nc(Oc3ccc(Cl)cc3)nc(N3CCSCC3)n2)cc1 | / | 0.0 | /
COc1ccc([Si](C)(C)[C@H]2[C@H](CCO)O[C@@]3(C(=O)N(Cc4cccc(NC(=O)[C@H](C)O)c4)c4ccccc43)[C@@H]2C)cc1 | 0.00653 | 11.8 | /
CC1=CS(=O)(=O)CC1SC(=S)NC(C)C (stereo not given) | 0.224 | 17.8 | -1.0
COc1cc(/C=N/NC(=O)CCCCCC(=O)O)c([N+](=O)[O-])cc1OC | 0.108 | -4.7 | /
Cc1ccc(S(=O)(=O)CCSc2sc(C#N)c3c2C(=O)CC(C)(C)C3)cc1 | 0.079 | 124.8* | -2.3
Cc1ccc(S(=O)(=O)N(C)C[C@H]2Oc3ccc(NC(=O)Cn4cnnn4)cc3CC(=O)N([C@@H](C)CO)C[C@@H]2C)cc1 | -0.0731 | -1.9 | 2.4
C=C(CO)C(=O)O[C@H]1CC(=C)[C@@H]2CC(=O)[C@H](C)[C@@H]2[C@H]2OC(=O)C(=C)[C@@H]21 | -0.582 | 121.8* | -6.2
Cc1ccc(-c2cc(C(F)(F)F)n3ncc(C(=O)NCc4ccco4)c3n2)cc1 | / | 95.5* | -4.8
Cc1cc(C)nc(/N=C2\NC(=O)CC(C(=O)O)N2c2ccc(F)c(Cl)c2)n1 (stereo not given) | / | 1.7 | 0.9
O=C1CCCC(Cn2cncn2)C1 (stereo not given) | -0.273 | -0.1 | -0.1
